# Values joined by “and” are separate entries in the source; they are usually repeats but may differ in a detail not shown here. Equal values may be shown once. Compounds without any hit were thinned out: in the full panel of roughly 83,000, 20% have a hit.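 Step 1: grow cells in 96-well plates. Step 2: add test compound at a single concentration. Step 3: incubate 48 h. Step 4: record percent growth.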 Unmarked numbers belong to inactive results. Active and inactive are the calls of the source. How the source made its calls: active means growth percent below 10; inactive means the rest.
# Experiments:
# Assay in all cases: NCI-60 one-dose screen, 48 h (100 = growth as untreated, 0 = no growth, -100 = all killed)
# Settings in all cases: 10 µM unless noted
# HCT-15 colon = test system: HCT-15 colon
# HT29 colon = test system: HT29 colon
# SNB-75 CNS = test system: SNB-75 CNS
# SNB-19 CNS = test system: SNB-19 CNS
# U251 CNS = test system: U251 CNS
# PC-3 prostate = test system: PC-3 prostate
# SK-MEL-5 melanoma = test system: SK-MEL-5 melanoma
# UACC-62 melanoma = test system: UACC-62 melanoma
# LOX IMVI melanoma = test system: LOX IMVI melanoma
# SK-MEL-28 melanoma = test system: SK-MEL-28 melanoma
SMILES,growth (HCT-15 colon),growth (HT29 colon),growth (SNB-75 CNS),growth (SNB-19 CNS),growth (U251 CNS),growth (PC-3 prostate),growth (SK-MEL-5 melanoma),growth (UACC-62 melanoma),growth (LOX IMVI melanoma),growth (SK-MEL-28 melanoma)
Cc1nc(Nc2ccccn2)sc1C1=NNC(c2ccccc2F)C1 (stereo not given),20.8%,30.4%,62.3%,56.1%,51%,58.5%,48.7%,29.4%,31.5%,65.9%
C=CCn1c(O)c(N=Nc2nc(-c3cc4ccccc4oc3=O)cs2)c2ccccc21,98.4%,17.2%,-25% (active),38.7%,13.3%,56.4%,33.3%,52.6%,70.1%,49.8%
O=C(Nc1ccc(-c2ccc3c(c2)NC(=O)/C3=C\c2ccc[nH]2)cc1)Nc1ccc(Cl)c(Cl)c1,41.4%,10.7%,52.1%,67.5%,21.9%,64.7%,74.7%,42.4%,26.2%,64.2%
COc1ccc(CCC2NCCc3c(Br)c4c(c(OC)c32)OCO4)cc1 (stereo not given),7.93% (active),2.11% (active),-4.42% (active),12.1%,7.13% (active),26.5%,-17% (active),-32.5% (active),-27.5% (active),1.12% (active)
COc1ccc(/C=C/c2nc3ccccc3n3c(-c4cccc([N+](=O)[O-])c4)nnc23)cc1,-80.7% (active),-59.5% (active),-2.16% (active),15%,-64.5% (active),5.23% (active),-95.4% (active),-83.1% (active),-77.3% (active),-47.1% (active)
N#Cc1cc(-c2ccc3ncnc(N4CCc5cc(F)c(Cl)cc54)c3c2)cnc1N,23.3%,34.2%,24.9%,57.9%,57%,33.8%,55.9%,56.7%,28.4%,61.2%
N/C(=N\c1nc2ccccc2s1)NC(=O)Nc1ccccc1[N+](=O)[O-],5.8% (active),-31.5% (active),19.5%,21.1%,7.5% (active),29.3%,-21.5% (active),12%,10%,51%
Clc1ccccc1Nc1nnc(-c2c[nH]c3ccccc23)o1,26.1%,2.07% (active),42%,41%,7.39% (active),32.7%,9.29% (active),15.2%,15.5%,59.4%
Cc1ccccc1Nc1nnc(-c2c[nH]c3ccccc23)o1,16.8%,2.95% (active),26%,41%,11.8%,37.6%,-17% (active),28.4%,29.1%,61.3%
COc1ccc2[nH]c(O)c(N=Nc3nc(-c4ccc(Cl)cc4)cs3)c2c1,-53.3% (active),-18.4% (active),-66.9% (active),24.1%,-75.6% (active),-10.5% (active),8.45% (active),-32.3% (active),-54.9% (active),-24.2% (active)
Nc1ccc(-c2ccc3ncnc(N4CCc5cc(F)c(Cl)cc54)c3c2)cn1,24.8%,25.9%,-4.49% (active),39.3%,43.8%,19%,16.6%,15%,18.7%,41.4%
NS(=O)(=O)c1ccc(Nc2nc(SCC(=O)c3ccc(F)cc3)nc3ccccc23)cc1,24.9%,63.3%,43.5%,54.8%,47.2%,43.1%,18.6%,26.4%,20.7%,55.6%
Cc1ccc(C2CC(c3ccc(NC(=S)Nc4ccccc4)cc3)=NN2c2ccc(S(N)(=O)=O)cc2)cc1 (stereo not given),4.26% (active),1.32% (active),21.4%,23.1%,5.8% (active),7.16% (active),27.9%,17%,14.9%,-57.7% (active)
CCOc1ccc(-c2cc(-c3cc(C(C)C)c(O)cc3C)nn2-c2ccc(S(N)(=O)=O)cc2)cc1,4.81% (active),98.5%,32.6%,49%,27.8%,42.4%,26.3%,24%,17.9%,58.5%
C[C@@H]1CN(c2ccc3ncc(C#Cc4cncc(C(=O)Nc5ccc(CN6CCN(C)CC6)c(C(F)(F)F)c5)c4)n3n2)C[C@@H](C)O1,-91% (active),-60.5% (active),-95.9% (active),-99.8% (active),-68.8% (active),-54.9% (active),-99.6% (active),-65.6% (active),-96.8% (active),-58.4% (active)
Cc1ccc(-c2cc(-c3ccccc3)[nH]c(=O)c2C#N)cc1,71%,114%,99.4%,84.3%,90.8%,83.7%,90%,84.6%,83%,109%
COc1cc(/C=C/C(=O)c2cnn(-c3cc(=O)[nH]c4ccccc34)c2C)cc(OC)c1OC,12.2%,9.84% (active),71.9%,26.6%,9.13% (active),43.3%,-24.9% (active),29.9%,13.5%,36.5%
Cc1cccc(-c2ccccc2Oc2ccc3nnc(Cl)n3n2)c1,99.6%,107%,89.4%,97.8%,94.6%,103%,98.5%,96.8%,93.7%,107%
CC1=C(C(=O)Nc2ccccc2)C(c2ccc3ccccc3c2)n2c(nc3ccccc32)N1 (stereo not given),40.5%,69%,-11.1% (active),79.4%,28.6%,21.7%,87.3%,75%,9.5% (active),63.2%
O=C(NN1C(=O)/C(=C/C=C/c2ccc([N+](=O)[O-])o2)SC1=S)c1ccc([N+](=O)[O-])cc1,-85.4% (active),-80.3% (active),-91.1% (active),-100% (active),-89.4% (active),-72.5% (active),-100% (active),-99.6% (active),-97.1% (active),-99% (active)
O=C(Nc1nc2ccc([N+](=O)[O-])cc2s1)Nc1ccc(Cl)cc1Cl,49.1%,64.7%,-24.4% (active),46.6%,11.4%,47.3%,27.5%,56%,34.8%,79.5%
Cc1ccc(C(=O)Nc2cc(-n3ccnc3)cc(C(F)(F)F)c2)cc1-n1cc(-c2cnc3cccnn23)nn1,97.4%,39.2%,132%,118%,112%,123%,73%,19.5%,39.4%,34.6%
O=C(Cc1c(-c2cccc([N+](=O)[O-])c2)n(-c2ncnc3c2c(-c2ccccc2)c(-c2ccccc2)n3Cc2ccccc2)[nH]c1=O)c1ccc(Cl)c(Cl)c1,62.3%,37%,46.1%,25.9%,26.4%,30.7%,-10.2% (active),14%,15.7%,46.3%
CN1CCN(C(=O)Oc2cc3c(c4ccccc24)[C@H](CCl)CN3C(=O)c2cc3cc(OCCCN4CCC4)ccc3[nH]2)[C@H]2CSSC[C@H]21,-1.96% (active),-1.25% (active),-77.2% (active),-15% (active),6.86% (active),-8.67% (active),-21.2% (active),-81.9% (active),-23.9% (active),-51.1% (active)
O=C1CCC(N2C(=O)c3cccc(NCCCCCC(=O)N4CCN(c5ccc6nc7c(nc6c5C(F)(F)F)C(=O)c5ncccc5C7=O)CC4)c3C2=O)C(=O)N1 (stereo not given),-69.5% (active),-18.7% (active),-75.8% (active),-72.3% (active),-90.4% (active),-19.8% (active),-95.3% (active),-72.7% (active),-85.1% (active),-84.8% (active)
COc1cc(C=O)ccc1Oc1nc(Nc2ccc(F)cc2)nc(N(C)C)n1,88.4% and 18.6%,105% and 69.2%,47.7% and 58.3%,87.6% and 68.2%,85% and 36.5%,90.3% and 61.7%,32.3% and 76.3%,63% and 85.7%,54.3%,99.9% and 84.4%

# — PubChem BioAssay (NCI)
